# From PubChem BioAssay (NCATS)
# Where “and” joins values, the source holds several entries; their conditions need not be identical. Equal entries are not always repeated. Records with an inconclusive call do not appear. A call without a number means that no potency is given here. Calls of active or inactive are those of the source. Unless noted, calls come from the whole dose curve; as a rule, active = well fitted curve in the direction sought with a large enough effect; inconclusive = small, poorly fitted or top-dose-only effect, or another doubt; inactive = no such curve, though single readings can be large; an effect the other way counts as inactive or inconclusive.
# Tests used:
# [1] = molecular target: Alpha-galactosidase A (Homo sapiens) (UniProt P06280); experiment: Counterscreen for Glucocerebrosidase Inhibitors: qHTS Assay for Human alpha-Galactosidase at pH 4.5 (AID 992)
# Chain of Alpha-galactosidase A (Homo sapiens) (P06280 whole entry, looked up): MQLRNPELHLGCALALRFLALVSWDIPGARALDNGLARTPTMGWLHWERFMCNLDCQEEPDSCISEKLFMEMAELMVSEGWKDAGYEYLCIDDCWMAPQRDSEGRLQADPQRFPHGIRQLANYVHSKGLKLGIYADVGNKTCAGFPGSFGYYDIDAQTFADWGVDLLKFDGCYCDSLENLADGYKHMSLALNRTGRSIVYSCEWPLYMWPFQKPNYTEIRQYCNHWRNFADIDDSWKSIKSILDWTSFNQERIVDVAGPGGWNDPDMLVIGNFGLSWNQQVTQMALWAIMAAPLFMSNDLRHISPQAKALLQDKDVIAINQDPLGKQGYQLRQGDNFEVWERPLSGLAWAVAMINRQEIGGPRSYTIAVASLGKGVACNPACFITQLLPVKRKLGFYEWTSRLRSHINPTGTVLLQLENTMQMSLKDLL
# Summary of the method: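 Concentration-response curves (0.7 nM to 77 uM final) were modeled with the Hill equation to give AC50. Reactions: 2 nM enzyme, 80 uM fluorogenic alpha-galactoside, pH 4.5 citric acid buffer, 20 min, room temperature.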
# [2] = molecular target: alpha-glucosidase (Oryza sativa, rice) (UniProt Q653V4); experiment: Counterscreen for Glucocerebrosidase Inhibitors: qHTS Assay for Rice alpha-Glucosidase at pH 5.0 (AID 997)
# Summary of the method: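 Rice alpha-glucosidase (4 nM final) with 400 uM 4-methylumbelliferyl-alpha-D-glucopyranoside in citrate buffer pH 5.0, 20 min at room temperature, stopped at pH 10; fluorescence 365/440 nm, compounds 0.7 nM–77 uM, AC50 from Hill fits.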
# [3] = Validation of Assay for Modulators of Lamin A Splicing (AID 1459; active = well fitted curve in the direction sought with a large enough effect in the signal ratio; the % refers to the signal ratio;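 note: cells exposed to compound for two days before reading; ratio rise marks activators and ratio drop marks inhibitors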)
# Summary of the method: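 Splicing correction is reported by an EGFP-containing lamin A minigene in stably transfected S3 HeLa cells, while DsRed2 controls for viability and nonspecific signal. Cells are exposed to compounds for 48 hrs before the GFP over RFP ratio is taken.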
# [4] = qHTS Assay for Lipid Storage Modulators (AID 1519; calls by dose curve); settings: Drosophila S3 cells, BODIPY lipid droplet/cell ratio, laser cytometry, cells loaded with oleic acid
# Summary of the method: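 Cells seeded at 5,000 per well were treated with compounds over a concentration series and loaded with oleic acid (400 uM, as added). Lipid droplet fluorescence (488 nm excitation, 500-530 nm channel) was read by laser-scanning cytometry and normalized to 20 uM Triacsin C.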
# [5] = molecular target: DNA repair nuclease/redox regulator APEX1 (Homo sapiens) (UniProt P27695); experiment: qHTS Validation Assay for Inhibitors of the Human Apurinic/apyrimidinic Endonuclease 1 (APE1) (AID 1705; note: potency is the fitted concentration of half-maximal effect;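 for activity change, negative = inhibition: TAMRA fluorescence gain over two minutes as APE1 cuts a quenched THF abasic duplex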)
# Chain of DNA repair nuclease/redox regulator APEX1 (Homo sapiens) (P27695 whole entry, looked up): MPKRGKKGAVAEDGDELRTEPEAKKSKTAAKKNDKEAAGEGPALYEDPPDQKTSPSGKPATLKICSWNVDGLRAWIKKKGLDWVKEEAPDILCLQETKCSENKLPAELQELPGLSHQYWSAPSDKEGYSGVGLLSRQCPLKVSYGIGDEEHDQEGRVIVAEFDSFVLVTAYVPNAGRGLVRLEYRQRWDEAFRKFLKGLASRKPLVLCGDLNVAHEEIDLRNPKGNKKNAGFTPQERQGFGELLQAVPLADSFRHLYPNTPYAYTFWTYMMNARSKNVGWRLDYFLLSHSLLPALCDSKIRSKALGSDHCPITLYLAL
# Summary of the method: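 Endonuclease activity of human APE1 is followed as dequenching when the enzyme incises a tetrahydrofuran abasic site in a short duplex labelled 5'-TAMRA/3'-BHQ-2 (50 nM final), after 15 min enzyme–compound preincubation at room temperature.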
# [6] = Counterscreen for APE1 Inhibitors: Fluorescent Dye Displacement Validation Assay (AID 1707); note: potency is the fitted concentration of half-maximal effect
# Summary of the method: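 Assay buffer: Tris-HCl pH7.5 with 50mM NaCl, 2 mM MgCl2, 0.01% Tween-20. Dye 250 nM, duplex 50 nM final. Readout: decrease in ThO endpoint fluorescence, 480 nm excitation, 540 nm emission.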
# [7] = Cell Viability - LYMP2-025 (AID 976)
# Summary of the method: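 Human lymphoblastoid LYMP2-025 cells, 2500/well, exposed 24 h at 37 C in complete medium in 1536-well qHTS. Viability as cellular ATP by CellTiter-Glo luminescence; AC50 from Hill fits of concentration-response data.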
# [8] = Cell Viability - LYMP2-012 (AID 982);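 note: cellular ATP by luciferase luminescence where a drop means cytotoxicity; cells exposed to compound for one day before reading; nearly all actives have a fitted effect of over 55% in size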
# [9] = Cell Viability - LYMP2-022 (AID 987); note: nearly all actives have a fitted effect of over 55% in size
# Summary of the method: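 LYMP2-022 lymphoblastoid cells (2500/well, complete medium) were treated with compounds for 24 hours at 37 C; intracellular ATP was then read by CellTiter-Glo luminescence after 30 min at room temperature. AC50 values were derived from Hill-equation fits.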
# [10] = Cell Viability - LYMP1-002 - Assay at 24 hr (AID 993)
# Summary of the method: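 Human lymphoblastoid LYMP1-002 cells (2500/well) treated 24 h at 37 °C; viability as intracellular ATP by CellTiter-Glo luminescence. Tetraoctylammonium bromide as positive control; AC50 from Hill-equation fits of qHTS concentration-response.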
# [11] = Cell Viability - LYMP1-002 - Assay at 40 hr (AID 994); note: nearly all actives have a fitted effect of over 60% in size
# Summary of the method: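 LYMP1-002 human lymphoblastoid cells (2500/well, complete medium) were treated with compounds for 40 hr at 37 C. Intracellular ATP was measured by CellTiter-Glo luminescence, and AC50 values came from Hill-equation fits of concentration-response data; tetraoctylammonium bromide was the positive control.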
# [12] = Cell Viability - LYMP2-002 (AID 977);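 note: compound exposure lasted 24 h at 37 °C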
# Summary of the method: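 Human lymphoblastoid LYMP2-002 cells, 2500 per well, exposed to compounds for 24 h at 37 C in complete medium; viability read as intracellular ATP by CellTiter-Glo luminescence, AC50 from Hill fits.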
# [13] = Cell Viability - LYMP2-006 (AID 978); note: nearly all actives have a fitted effect of over 60% in size
# Summary of the method: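 Concentration-dependent loss of intracellular ATP in a human lymphoblastoid line after 24 hr treatment at 37 C was measured by CellTiter-Glo luminescence, with AC50 values obtained from standard Hill-equation modelling.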
# [14] = Cell Viability - LYMP2-007 (AID 979);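 note: cells exposed to compound for 24 h before reading; nearly all actives have a fitted effect of over 60% in size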
# Summary of the method: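 Human lymphoblastoid LYMP2-007 cells (2500/well) preincubated 5 h at 37 C, then treated 24 h at 37 C in complete medium. Viability by CellTiter-Glo ATP luminescence after 30 min at room temperature; AC50 from Hill fits.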
# [15] = Cell Viability - LYMP2-014 (AID 983); note: nearly all actives have a fitted effect of over 50% in size
# Summary of the method: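 LYMP2-014 human lymphoblastoid cells, 2500/well, treated 24 h at 37 C in complete medium; viability by CellTiter-Glo ATP luminescence after 30 min at room temperature. AC50 from Hill fits of qHTS concentration-response; tetraoctylammonium bromide positive control.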
# [16] = Cell Viability - LYMP2-016 (AID 984); note: nearly all actives have a fitted effect of over 55% in size
# Summary of the method: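 Acute toxicity in a Coriell human lymphoblastoid line is scored as loss of intracellular ATP over 24 h of treatment in complete medium. CellTiter-Glo signal is fitted across concentrations with the Hill equation to give AC50.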
# [17] = Cell Viability - LYMP2-018 (AID 985);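 note: compound exposure lasted 24 hr at 37 °C; nearly all actives have a fitted effect of over 50% in size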
# Summary of the method: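 Human lymphoblastoid LYMP2-018 cells, 2500/well, settled 5 hr at 37 C then exposed to compound 24 hr at 37 C; intracellular ATP measured by CellTiter-Glo luminescence. AC50 from Hill-equation concentration-response fits.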
# [18] = Cell Viability - LYMP2-020 (AID 986); note: nearly all actives have a fitted effect of over 55% in size
# Summary of the method: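 Human lymphoblastoid LYMP2-020 cells (2500/well) preincubated 5 h at 37 C, then treated 24 h at 37 C. Viability measured as intracellular ATP by CellTiter-Glo luminescence after 30 min at room temperature; AC50 from Hill fits.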
# [19] = Cell Viability - LYMP2-024 (AID 988); note: nearly all actives have a fitted effect of over 60% in size
# Summary of the method: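 Human lymphoblastoid LYMP2-024 cells (2500/well) rested 5 hr, then treated with compound for 24 hr at 37 C in complete medium. Viability was measured as intracellular ATP by CellTiter-Glo luminescence. AC50 values came from Hill-equation fits.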
# [20] = Cell Viability - LYMP2-026 (AID 989); note: nearly all actives have a fitted effect of over 50% in size
# Summary of the method: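 Human lymphoblastoid LYMP2-026 cells, 2500/well, exposed to compound 24 h at 37 C in complete medium. Viability as intracellular ATP by CellTiter-Glo luminescence; AC50 from Hill fits of qHTS concentration-response.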
# [21] = measured here: cell count channel max response
# [22] = measured here: lipid channel max response
smiles,measurement,setting,value
O=c1c(O)c(-c2cc(O)c(O)c(O)c2)oc2cc(O)cc(O)c12,outcome,[1],inactive
same,outcome,[2],inactive
same,outcome,[3],inactive
same,"activity change, negative = inhibition",[4]; at 25.7 µM (top of the series),2.34% (inactive)
same,"activity change, negative = inhibition",[4]; at 57.5 µM (top of the series),14.6% (inactive) and -3.22% (inactive)
same,max response,[4]; [21],-7.21% and 17.3% and -40.9%
same,max response,[4]; [22],-2.79% and 29.1% and -42.9%
same,Potency,[5],0.355 µM (active)
same,Potency,[6],3.55 µM (active)
Cc1cc(O)c2c(c1)C(=O)c1cc(O)cc(O)c1C2=O,Potency,[7],inactive
same,Potency,[8],inactive
same,Potency,[9],inactive
same,outcome,[1],inactive
same,Potency,[10],inactive
same,Potency,[11],inactive
same,outcome,[2],inactive
same,outcome,[3],inactive
same,"activity change, negative = inhibition",[4]; at 57.5 µM (top of the series),-0.138% (inactive) and 5.28% (inactive)
same,max response,[4]; [21],55.1% and -15.9%
same,max response,[4]; [22],55.2% and -8.66%
COc1cc(OC)c(C(=O)CCCN2CCCC2)c(OC)c1,"activity change, negative = inhibition",[4]; at 25.7 µM (top of the series),-0.942% (inactive)
same,max response,[4]; [21],-9.33%
same,max response,[4]; [22],-9.82%
CC1(C)C(=O)N(CCN2CCC(C(=O)c3ccc(F)cc3)CC2)c2ccccc21,outcome,[1],inactive
same,outcome,[2],inactive
same,outcome,[3],inactive
same,Potency,[5],inactive
same,Potency,[6],inactive
O=C(O)c1cn(-c2ccc(F)cc2)c2cc(N3CCNCC3)c(F)cc2c1=O,"activity change, negative = inhibition",[4]; at 57.5 µM (top of the series),4.61% (inactive)
same,max response,[4]; [21],14.8%
same,max response,[4]; [22],20.1%
Cc1ccc(S(=O)(=O)NC(=O)NN2CC3CCCC3C2)cc1 (stereo unspecified),"activity change, negative = inhibition",[4]; at 57.5 µM (top of the series),1.76% (inactive) and 2.62% (inactive)
same,max response,[4]; [21],7.98% and 20.6%
same,max response,[4]; [22],13.4% and 23.5%
Cc1cccc(C#Cc2ccccc2)n1,outcome,[1],inactive
same,outcome,[2],inactive
same,outcome,[3],inactive
same,Potency,[5],inactive
same,Potency,[6],inactive
Oc1ccc(OCc2ccccc2)cc1,"activity change, negative = inhibition",[4]; at 25.7 µM (top of the series),-0.0547% (inactive)
same,max response,[4]; [21],-20%
same,max response,[4]; [22],-20.9%
N=C(N=C(N)N)N1CCOCC1,"activity change, negative = inhibition",[4]; at 25.7 µM (top of the series),-1.12% (inactive)
same,max response,[4]; [21],14.2%
same,max response,[4]; [22],12.8%
O=c1ccc2ccc(O)c(O)c2o1,outcome,[1],inactive
same,outcome,[2],inactive
same,Potency,[5],17.8 µM (active)
same,Potency,[6],inactive
CN1CCC(=C2c3ccccc3CCc3sccc32)CC1,"activity change, negative = inhibition",[4]; at 25.7 µM (top of the series),-0.622% (inactive)
same,"activity change, negative = inhibition",[4]; at 57.5 µM (top of the series),3.6% (inactive)
same,max response,[4]; [21],-11.4% and -0.631%
same,max response,[4]; [22],-11.1% and 14.8%
O=C(O)c1cccnc1Nc1cccc(C(F)(F)F)c1,outcome,[1],inactive
same,outcome,[2],inactive
same,"activity change, negative = inhibition",[4]; at 25.7 µM (top of the series),2.12% (inactive)
same,"activity change, negative = inhibition",[4]; at 57.5 µM (top of the series),2.96% (inactive)
same,max response,[4]; [21],-6.57% and 55.9%
same,max response,[4]; [22],-3.91% and 60.1%
same,Potency,[5],inactive
same,Potency,[6],inactive
COc1c2occc2cc2ccc(=O)oc12,Potency,[7],inactive
same,Potency,[12],inactive
same,Potency,[13],inactive
same,Potency,[14],inactive
same,Potency,[8],inactive
same,Potency,[15],inactive
same,Potency,[16],inactive
same,Potency,[17],inactive
same,Potency,[18],inactive
same,Potency,[9],inactive
same,Potency,[19],inactive
same,Potency,[20],inactive
same,Potency,[10],inactive
same,Potency,[11],inactive
same,"activity change, negative = inhibition",[4]; at 25.7 µM (top of the series),2.64% (inactive)
same,max response,[4]; [21],-4.25%
same,max response,[4]; [22],1.14%
O=c1cc(N2CCOCC2)oc2c(-c3ccccc3)cccc12,outcome,[1],inactive
same,outcome,[2],inactive
same,Potency,[5],inactive
same,Potency,[6],inactive
CC(=O)Nc1ccc(O)cc1,Potency,[7],inactive
same,Potency,[12],inactive
same,Potency,[13],inactive
same,Potency,[14],inactive
same,Potency,[8],inactive
same,Potency,[15],inactive
same,Potency,[16],inactive
same,Potency,[17],inactive
same,Potency,[18],inactive
same,Potency,[9],inactive
same,Potency,[19],inactive
same,Potency,[20],inactive
same,Potency,[10],inactive
same,Potency,[11],inactive
Cc1c(OCC(F)(F)F)ccnc1CS(=O)c1nc2ccccc2[nH]1 (stereo unspecified),outcome,[1],inactive
same,outcome,[2],inactive
same,"activity change, negative = inhibition",[4]; at 25.7 µM (top of the series),-2.59% (inactive)
same,"activity change, negative = inhibition",[4]; at 57.5 µM (top of the series),0.201% (inactive)
same,max response,[4]; [21],-16.9% and 6.05%
same,max response,[4]; [22],-17.5% and 9.62%
same,Potency,[5],inactive
same,Potency,[6],inactive
NC(=NCc1ccccc1)NC(=O)c1nc(Cl)c(N)nc1N,outcome,[1],inactive
same,outcome,[2],inactive
same,Potency,[5],inactive
same,Potency,[6],inactive
CC(C)c1ccc2c(c1)c(SC(C)(C)C)c(CC(C)(C)C(=O)O)n2Cc1ccc(Cl)cc1,outcome,[1],inactive
same,outcome,[2],inactive
same,Potency,[5],39.8 µM (active)
